Assay results from PubChem BioAssay (NCI).
The panel holds about 83,000 compounds, 20% with a hit somewhere; the sample as a whole holds those more often.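 Negative percent growth values reflect cell death: -40 means 40% of the cells present at the start died, and -100 means all died.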 A number with no mark means an inactive call. Active and inactive are the calls of the source. How the source made its calls: active means growth percent below 10; inactive means the rest.

Test system: HL-60(TB) leukemia
Experiment: NCI-60 one-dose screen, 48 h (100 = growth as untreated, 0 = no growth, -100 = all killed)
Conditions: 10 µM unless noted

SMILES | growth
O=C(CSc1nnc(-c2ccc(-c3nc4ccc(Cl)cc4[nH]3)cc2)o1)Nc1ccccc1 | 42.1%
CCCCCCCCCCCCCCCCCCCC(=O)NCCc1c[nH]c2ccc(OC(=O)NOCCOCCOCCOCCOCCOCCOCCOCCOCCOCCOCCOCCOCCOCCOCCOCCOCCOCCOCCOCCOCCOCCOC)cc12 | -38.2% (active)
CC1=C(C)C(=O)C(NCCN2CCOCC2)=C(Br)C1=O | -24.9% (active)
CC1=C(C(=O)OCc2ccccc2)C(c2ccc(-n3cncn3)cc2)n2c(nc3ccccc32)N1 (stereo unspecified) | 8.84% (active)
COc1ccc(Cc2nn(CC(=O)N/N=C/c3ccc(F)cc3)c(=O)c3c(C)noc23)cc1 | 78.2%
CCOc1ccccc1NC(=O)N/C(N)=N/c1nc2ccccc2s1 | -23.4% (active)
COC(=O)c1cccc(Oc2ccc(NC(=O)Nc3cc(C(F)(F)F)ccc3F)cc2)c1 | 78%
COc1ccc(-c2cc(-c3cc(C(C)C)c(O)cc3C)nn2-c2ccc(S(N)(=O)=O)cc2)cc1 | 9.51% (active)
COc1ccc(/C=C/c2nc3ccccc3c(=O)n2CC(=O)Nc2ccccc2)cc1 | 94.1%
C=CC(=O)Nc1ccc(C(=O)/C=C/c2ccc(N(C)CCF)cc2)c(O)c1 | -32.2% (active)
Cc1ccn2c(C(=O)c3ccc(Br)cc3)cc(-c3cc(-c4ccc(N(C)C)cc4)c(C#N)c(N)n3)c2c1 | 89.5%
CC1=C(C(=O)OC(C)C)C(c2ccc(O)cc2)NC(=S)N1 (stereo unspecified) | 88.1%
COc1ccc(/C=C/C(=O)c2ccc(OC)c(S(N)(=O)=O)c2)c(C(F)(F)F)c1 | 3.73% (active)
COc1cc2oc(-c3cccc(C(=O)Nc4ccc(Cl)cc4)c3)cc(=O)c2c(OCCNC(=O)[C@H](CO)NC(=O)OC(C)(C)C)c1OC | -32.5% (active)
Cc1ccc(-c2cc(-c3ccccc3)[nH]c(=O)c2C#N)cc1 | 86.9%
CC1=C2C(=C[C@@](C)(COCOCCCl)[C@@H]2O)C(=O)[C@](C)(O)C12CC2 | -31.8% (active)
O=C(NCCCCCCCCCC[P+](c1ccccc1)(c1ccccc1)c1ccccc1)c1ccc(-n2nc(-c3ccccc3O)nc2-c2ccccc2O)cc1 | -29.8% (active)
O=C(NC(=S)N1CCN(c2ncnc3c2cnn3-c2ccccc2)CC1)c1ccc(Br)cc1 | 90.8%
COc1cc2oc(-c3cccc(C(=O)Nc4ccc(Cl)cc4)c3)cc(=O)c2c(OCC(=O)N[C@@H](Cc2ccccc2)C(=O)O)c1OC | 115%
O=C(N/N=C/c1ccc(-c2ccc(O)cc2)s1)c1[nH]c2ccc(Br)cc2c1-c1ccccc1 | -12.4% (active)
COc1cc(NC(=O)c2cc(-c3ccc(F)cc3F)ccc2O)cc(OC)c1OC | 15.8%
COC[C@@H](CC(C)C)N=C1NC(=O)/C(=C/c2ccc3ncoc3c2)N1 | 1.03% (active)
Cc1ccccc1[C@H]1C(C(=O)c2ccc(Cl)cc2)C2(N[C@@H]1c1ccccc1)C(=O)Nc1ccc(Br)cc12 (stereo partly specified) | -1.57% (active)
Cc1cc(=O)oc2cc(OCCCOc3ccc(/C=C/C(=O)Nc4ccccc4N)cc3)ccc12 | 1.53% (active)
O=C1CCC(N2Cc3cc(CC(=O)Nc4ccc(N5CCCCC5)cc4)ccc3C2=O)C(=O)N1 (stereo unspecified) | -0.226% (active)
COc1ccc(NC(=O)Cn2c(/C=C/c3ccc([N+](=O)[O-])cc3)nc3ccccc3c2=O)cc1 | 112%
